# V-ATPase pH = yeast V-ATPase proton transport regulation by pHLuorin | S. cerevisiae, pHLuorin cytosolic pH fluorescence | response, % at 10 µM | hit rate 0.37% among 350,000 | AID 504577; in the data active = response mostly above about 7.3%, no sharp cut-off; inactive = mostly below about 5.4%; note: actives read high
# NALP1 yeast inh = NALP1 inhibition | S. cerevisiae NALP1/ASC/caspase-1 growth, X-gal OD620, 72 h | inhibition, % at 10 µM | hit rate 0.61% among 280,000; in the data active = inhibition mostly above about 24%, no sharp cut-off; inactive = mostly below about 32%
# NALP3 yeast inh = NALP3 inhibition in yeast; Yeast reconstituted NLRP3/ASC/caspase-1, beta-gal luminescence, 24 h; inhibition, % at 10 µM; hit rate 0.39% among 330,000; AID 2825;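 active = inhibition of 50% or more; inactive = inhibition below 50%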;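 note: plate controls were induced DMSO wells for no effect and uninduced yeast grown without galactose for full effect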
# tim23-1 inh = inhibits growth of tim23-1 mutant yeast | S. cerevisiae tim23-1 growth, BacTiter-Glo luminescence, 24 h | inhibition, % at 20 µM | hit rate 1.3% among 330,000;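 active = growth inhibition of the mutant yeast at or above 50%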;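 note: temperature-sensitive mutant grown at 25 °C; plate controls were DMSO-treated mutant yeast for no effect and medium wells lacking yeast for full effect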
# TIM10 inh = inhibits growth of TIM10 yeast strain; S. cerevisiae TIM10 strain growth, BacTiter-Glo luminescence, 24 h; AID 463195; inhibition, % at 10 µM; hit rate 1.4% among 330,000;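 active = inhibition of 40% or more at the single tested concentration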;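 note: wild-type TIM10 isogenic control strain grown at permissive 25 °C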
# tim10-1 inh = growth inhibitors of tim10-1 mutant yeast | S. cerevisiae tim10-1 ts strain growth, BacTiter-Glo, 24 h | inhibition, % at 20 µM | hit rate 2.2% among 330,000;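 active = inhibition of at least 40%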;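 note: mutant grown at 25 °C; 0% = DMSO wells with yeast and 100% = wells holding no yeast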
# tim23-1 confirm = tim23-1 yeast growth inhibition, confirmed | hit rate 83% among 4,400 | S. cerevisiae tim23-1 growth, BacTiter-Glo luminescence, 24 h | shares compounds with tim23-1 inh | inhibition, % at 20 µM | AID 463218;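 active = inhibition above about 39% in either of two replicate wells at 20 µM, limit read from the data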;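 note: temperature-sensitive tim23-1 mutant grown at 25 °C; 0% = DMSO wells with yeast and 100% = medium wells without yeast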
# The depositor's hits bear a star; / = not tested or not shown. Hits are enriched below; roughly 4.2% of the tested compounds scored in any of these assays.
SMILES,V-ATPase pH,NALP1 yeast inh,NALP3 yeast inh,tim23-1 inh,TIM10 inh,tim10-1 inh,tim23-1 confirm
O=C(/C=C/c1ccccc1)NCCc1c[nH]c2ccccc12,0.2,/,13.9,59.3*,18.8,-11.1,59.6*
O=C(Nc1nc2cc3c(cc2s1)OCCO3)C1CCCCC1,1.2,/,32.0,56.9*,16.5,30.1,57.0*
Cc1ccc(C(=O)NC(=S)NCc2ccccc2)cc1,0.9,8.6,29.5,51.9*,-11.2,22.2,41.5*
COc1c(Br)cc(/C=N/n2c(-c3ccccc3)n[nH]c2=S)c(O)c1Br,3.0,-10.1,16.0,62.2*,36.8,26.4,60.3*
O=C(CCN1CCN(c2ccccc2F)CC1)c1ccc(Br)cc1,2.8,-6.1,14.0,26.2,5.5,36.3,/
COc1ccccc1-c1ccc(=O)n(CC(=O)NCc2cccs2)n1,1.1,6.9,11.7,9.8,-8.5,5.7,/
O=C(NCCc1c[nH]c2ccccc12)/C(=C\c1ccco1)NC(=O)c1ccco1,1.8,19.5,6.0,94.2*,3.6,13.9,3.6
O=C(Nc1ccc(NC(=O)c2ccncc2)cc1)c1ccncc1,/,20.5,4.0,8.6,6.6,6.0,/
COc1ccc(Nc2nc(-c3cccc([N+](=O)[O-])c3)nc3ccccc23)cc1,1.5,25.9,5.0,22.6,18.4,17.7,/
COc1ccc(/C=c2\sc3nc(=O)c(C)nn3c2=O)c(OC)c1,5.0,-13.9,17.8,52.8*,8.3,30.6,38.5*
CSc1nc(O)c(C(c2ccc(OC(C)C)cc2)c2c(O)nc(SC)[nH]c2=O)c(=O)[nH]1,0.8,/,18.1,-10.0,1.3,-2.2,/
COc1cc(NC(=O)CCn2c(=S)oc3ccccc32)cc(OC)c1OC,1.8,5.7,-4.6,10.7,12.0,1.0,/
CCOC(=O)c1c(CN(C)C)n(C)c2c(O)c(N=NC(N)=O)c3ccc(Br)cc3c12,-1.8,8.6,26.0,54.2*,28.0,29.6,36.6
CCCCC(=O)NC(c1ccccc1)c1ccc2cccnc2c1O (configuration not stated),0.5,-5.4,7.9,66.3*,6.7,10.9,57.5*
CC(C)(C)SCCNC(=O)c1ccc(Cl)c([N+](=O)[O-])c1,3.6,32.6,34.3,53.0*,9.3,34.2,29.1
Cc1c(C(=O)NCc2ccoc2)oc2ccc3c(c12)C(=O)CC(C)(C)O3,-1.4,5.2,9.4,51.8*,38.4,30.1,52.8*
O=C1CCN(Cc2ccccc2)C=C1c1ccc2ccccc2c1,3.3,/,19.4,50.2*,19.3,17.6,46.6*
O=C(CSc1cccc[n+]1[O-])Nc1cc([N+](=O)[O-])ccc1Cl,-1.1,14.3,-14.2,3.5,-25.0,12.4,/
O=C(O)c1ccc(/C=N/NC(=O)c2cc3c(ccc4ccccc43)o2)cc1,-1.5,-19.6,6.1,5.1,-2.6,-4.6,/
COC(=O)c1c(NS(=O)(=O)Cc2ccccc2)sc2c1CCCC2,2.0,28.6,-10.5,57.6*,21.3,22.6,51.7*
CC(=O)NC(c1ccc(C(C)C)cc1)c1ccc2cccnc2c1O (configuration not stated),-0.2,-12.4,18.3,58.1*,-29.7,9.4,60.1*
CCOC(=O)c1nn(-c2ccc(F)cc2)c(=O)cc1OCC(=O)Nc1ccc(OCC)cc1,-4.8,/,17.2,11.3,-2.1,7.4,/
Cc1cc(C)n(CC(O)Cn2c3ccccc3c3ccccc32)n1 (configuration not stated),5.8,15.5,18.3,33.0,19.7,25.3,/
CC(/C=N/NC(=O)Cc1cccs1)=C\c1ccccc1,0.8,29.2,20.9,-6.7,-15.7,-16.4,/
COc1ccc(C2Nc3cccc4cccc(c34)N2)cc1Br,0.8,28.0,10.7,55.7*,25.8,23.2,55.4*
SMILES,V-ATPase pH,NALP1 yeast inh,NALP3 yeast inh,tim23-1 inh,TIM10 inh,tim10-1 inh,tim23-1 confirm
COc1ccc(C2CC(O)(c3ccccc3)Oc3c(C)ccc(C)c32)cc1 (configuration not stated),-2.3,/,16.5,52.6*,20.9,21.6,54.8*
CN(C)Cc1nc2c(c(=O)[nH]1)C(C)(C)Cc1ccccc1-2,1.4,22.3,20.7,17.7,-9.1,15.0,/
Cc1cc(C2N=C(N)Nc3nc4ccccc4n32)c(C)n1-c1ccccc1Cl (configuration not stated),-1.0,6.5,-10.7,-90.3,-7.9,-38.6,/
CCOn1c(=O)c(-c2ccc(C)cc2)[n+]([O-])c2ccccc21,3.5,17.0,9.3,8.7,-5.4,17.1,/
COc1cccc(NCc2cc3c(C(C)(C)C)nn(-c4ccccc4)c3[nH]c2=O)c1,1.9,28.1,9.6,70.3*,36.4,36.1,59.3*
Fc1ccccc1NC(=S)NCCc1ccc(Cl)cc1,0.5,-6.9,30.5,55.1*,30.3,29.7,55.2*
CCOc1ccc(NCc2cc3c(C(C)(C)C)nn(-c4ccccc4)c3[nH]c2=O)cc1,-4.2,-8.9,46.4,58.5*,31.6,22.4,54.8*
O=C(O)/C=C\C(=O)Nc1ccc(Oc2ccc(Br)cc2)cc1,1.9,-3.0,31.0,53.1*,0.6,7.4,14.9
COc1ccc(NC(=O)c2ccc(CN3CCN(c4ccccc4)CC3)cc2)cc1OC,-1.5,4.2,17.4,16.7,4.4,27.9,/
S=C(NCc1ccccc1)Nc1ccc(Cl)cc1,2.4,-8.4,33.2,20.2,26.7,36.0,/
CN(c1ccc(O)cc1)S(=O)(=O)c1ccc2ccccc2c1,5.3,18.1,44.7,51.3*,2.5,-12.7,45.0*
COc1ccc(-c2ccc(C(c3c(C)[nH][nH]c3=O)c3c(C)[nH][nH]c3=O)o2)c([N+](=O)[O-])c1,-3.1,-0.1,7.1,30.7,10.2,11.5,/
Cc1ccc(/C=N/n2c(COc3ccccc3)n[nH]c2=S)cc1,-0.2,-2.2,40.3,52.8*,35.7,21.2,27.5
CN(C)CCCNC(=O)c1ccc(=O)[nH]n1,0.4,10.8,3.4,-2.2,8.1,5.9,/
Cc1ccnc(NC(=O)C2CCN(S(=O)(=O)c3cccc(C(F)(F)F)c3)CC2)c1,0.8,1.8,19.8,15.2,5.3,18.8,/
O=C(O)c1ccc(-c2nnc(-c3ccccc3)o2)cc1,-2.7,-11.7,-1.8,14.7,15.2,10.3,/
CC1=NN(C(N)=S)C(=O)C1N=Nc1ccccc1Cl (configuration not stated),2.7,1.7,23.4,36.8,17.2,17.1,/
Clc1ccc(-c2cn3cccnc3n2)cc1Cl,0.2,5.0,-6.2,53.6*,22.4,18.7,32.9
Clc1ccc(-c2cn3cccnc3n2)cc1,2.6,-8.5,49.8,53.1*,1.4,5.5,35.0
O=C(NCCc1ccccc1F)C(=O)Nc1nccs1,-3.4,19.3,6.1,-3.2,-10.5,14.1,/
COc1ccc(C(=O)COC(=O)c2cncc(Br)c2)cc1,-3.8,/,8.4,64.9*,14.8,-14.8,75.1*
CC1C(=O)Nc2ccc(S(=O)(=O)Nc3ccccc3Br)cc2NC1=O (configuration not stated),-2.4,9.3,-10.8,7.0,-4.0,3.5,/
CCCc1ccc(S(=O)(=O)N/N=C(/C)c2ccc3c(c2)OCO3)cc1,-1.1,1.2,20.2,52.8*,14.2,35.3,48.0*
CCCn1nc(C(=O)NCc2ccccn2)c2ccccc2c1=O,-4.6,1.4,3.0,2.8,5.9,19.1,/
